Assay outcomes deposited in PubChem BioAssay by several laboratories.
PLC-gamma1 inh: PLC-gamma1 (human) inhibition, primary screen; P19174; purified PLC-gamma1, fluorogenic substrate, fluorescence; inhibition, % at 12.2 µM; 370,000 tested, 0.84% active; AID 720700; in the data active means inhibition above about 9.5%
HIF activator: HIF pathway transcriptional activation; U2OS HRE-luciferase reporter, luminescence; normalized: DMSO 0%, desferrioxamine 100%; activation, % at 7.5 µM (by protocol); 300,000 tested, 0.32% active;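 active means mean activation of at least 10% of the iron chelator positive control signal, with at least half of replicates also reaching 10%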
PLCb3 inh: PLC-beta3 (human) inhibition, primary screen; AID 720704; Q01970; inhibition, % at 12.2 µM; Purified PLC-beta3, fluorogenic substrate, fluorescence; 370,000 tested, 0.18% active;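 further: 0% = median of compound wells on plate and 100% = full blocker control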
Yeast superoxide: caloric restriction mimetics inhibiting age-related superoxide in yeast. superoxide response (% of plate mean), % at 10 µM. S. cerevisiae aged cells, superoxide DHE fluorescence; active compounds read low. AID 2690. 330,000 tested, 0.18% active;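 active means superoxide response under a set limit, about three screen SD below normal, cut at about 65% in these data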;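 further: yeast aged for seven days with compound at 30 °C before DHE staining; 100% = average MFI of all compound-treated wells on the plate with controls excluded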
AHR activator: activates the human aryl hydrocarbon receptor. P35869. AHR-responsive luciferase reporter cells, luminescence. activation, % at 5 µM. 320,000 tested, 2.5% active. AID 2796; in the data active means activation above about 47%;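 further: 0% = vehicle wells and 100% = reference agonist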
Target sequence (P35869 whole entry, looked up): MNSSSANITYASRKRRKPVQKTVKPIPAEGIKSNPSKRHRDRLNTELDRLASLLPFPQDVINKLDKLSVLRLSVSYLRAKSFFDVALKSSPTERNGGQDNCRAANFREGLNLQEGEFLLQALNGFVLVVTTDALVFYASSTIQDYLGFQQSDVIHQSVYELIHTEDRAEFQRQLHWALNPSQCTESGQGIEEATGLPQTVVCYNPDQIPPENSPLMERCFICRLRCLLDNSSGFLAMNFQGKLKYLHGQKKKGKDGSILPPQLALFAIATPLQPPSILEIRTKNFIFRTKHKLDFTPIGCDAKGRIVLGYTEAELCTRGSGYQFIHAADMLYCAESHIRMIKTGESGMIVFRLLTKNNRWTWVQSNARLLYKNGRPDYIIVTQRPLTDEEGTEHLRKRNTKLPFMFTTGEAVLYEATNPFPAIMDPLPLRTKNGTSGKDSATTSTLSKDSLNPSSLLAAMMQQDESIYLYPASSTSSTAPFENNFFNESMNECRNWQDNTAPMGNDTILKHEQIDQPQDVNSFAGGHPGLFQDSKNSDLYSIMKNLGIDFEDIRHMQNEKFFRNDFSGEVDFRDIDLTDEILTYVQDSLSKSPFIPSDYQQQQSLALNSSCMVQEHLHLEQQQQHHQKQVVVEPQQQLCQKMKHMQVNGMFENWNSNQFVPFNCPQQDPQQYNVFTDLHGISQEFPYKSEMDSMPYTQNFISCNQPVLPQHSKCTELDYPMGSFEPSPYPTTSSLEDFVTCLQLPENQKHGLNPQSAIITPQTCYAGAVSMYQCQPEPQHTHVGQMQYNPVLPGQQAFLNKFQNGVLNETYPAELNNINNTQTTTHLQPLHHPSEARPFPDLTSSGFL
HGIII-sPLA2 inh: Blocks human group III sPLA2 activity; AID 743126; inhibition, % at 12.2 µM; 370,000 tested, 0.56% active; Q9NZ20; QFRET BODIPY PC-A2 liposome hydrolysis, fluorescence;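 active means inhibition above mean plus 3 SD of compounds lying within the high and low control bounds, cut at about 19% in these data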;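 further: 0% = median of test compound wells and 100% = no enzyme DMSO wells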
PLCgamma1 ctr: PLC-gamma1 inhibition, counter-screen for PLC-beta3 hits | shares compounds with PLC-gamma1 inh | purified PLC-gamma1, fluorogenic substrate, fluorescence | inhibition, % at 12.3 µM | 3,300 tested, 3.1% active; in the data active means inhibition above about 9.5%
PLCb3 confirm: human PLC-beta3 inhibition, confirmation; shares compounds with PLC-gamma1 inh; purified PLC-beta3, fluorogenic substrate fluorescence; inhibition, % at 12.3 µM; 3,300 tested, 1% active
* marks the source's active call; other numbers are inactive results; · = not tested or not shown. Hits are enriched below; roughly 3.9% of the tested compounds scored in any of these assays. Unless noted, no stated cut-off is given here; in the data, active means inhibition above about 11%; inactive means the rest.

SMILES | PLC-gamma1 inh | HIF activator | PLCb3 inh | Yeast superoxide | AHR activator | HGIII-sPLA2 inh | PLCgamma1 ctr | PLCb3 confirm
O=S(=O)(c1ccc(Cl)cc1)c1cnc2ccccc2n1 | 9.6* | -0.7 | -1.6 | 97.8 | 0.7 | 1.1 | 11.6* | -3.7
CC1CCc2cc(F)ccc2N1C(=O)CSc1nnc2c3ccccc3n(C)c2n1 (stereo not given) | 9.7* | · | 2.0 | 113.9 | 11.0 | 6.6 | -10.3 | -2.6
O=C(Nc1cccc(Cl)c1)c1nc[nH]c1C(=O)NCCCNC(=O)c1[nH]cnc1C(=O)Nc1cccc(Cl)c1 | -3.0 | · | -0.4 | 100.1 | 34.1 | 2.4 | · | ·
O=C(NCc1cccs1)C1CCN(c2nc3ccccc3o2)CC1 | 9.7* | -0.1 | 2.6 | 105.5 | -4.9 | 3.5 | -1.6 | -3.9
O=C(NCc1ccco1)OC1CCC12CCC(c1ccccc1)CC2 (stereo not given) | 1.1 | · | 2.5 | · | · | -6.6 | · | ·
CC(NCC(=O)Nc1ccccc1C(=O)NC1CC1)c1ccc(S(C)(=O)=O)cc1 (stereo not given) | 0.0 | · | -5.0 | 91.4 | 0.9 | 4.3 | · | ·
CC(C)CC(=O)Nc1c2c(nn1-c1ccc(F)cc1)CSC2 | 8.7 | -0.3 | 12.4* | 111.7 | -0.3 | 3.5 | -6.6 | -5.3
O=C(NC12CC3CC(CC(C3)C1)C2)c1ccc(S(=O)(=O)N2CCOCC2)cc1 | 5.0 | -0.5 | 11.9* | 103.5 | 2.9 | 7.2 | 6.1 | -0.3
O=C(CSc1nnc(-c2ccc(Br)cc2)n1C1CCCCC1)N1CCCC1 | 15.6* | 1.4 | 5.8 | 97.5 | 0.7 | 6.3 | -4.0 | -1.8
C[C@H]1[C@@H](OC(=O)Nc2cccc(Cl)c2)CC[C@@]23CCCN2C(=O)CCC[C@@H]13 | -0.1 | · | -0.3 | · | · | -6.3 | · | ·
CCCN1CCN(C(=O)c2ccc(F)c(S(=O)(=O)N3CCOCC3)c2)CC1 | 4.1 | · | 2.1 | 92.0 | -0.1 | 9.3 | · | ·
COC(=O)c1sccc1S(=O)(=O)Nc1ccc(N2CCCCC2)cc1 | 9.6* | 1.2 | -3.3 | 91.0 | -0.5 | 8.7 | -5.0 | -3.3
O=C(Nc1cccc(F)c1)c1ccc(S(=O)(=O)N2CCOCC2)cc1 | 10.2* | -0.3 | 8.5 | 105.3 | 0.1 | -3.0 | 2.3 | 7.4
c1ccc(Nc2nnc(-c3ccc4c(c3)OCO4)o2)cc1 | -8.2 | · | -8.7 | · | · | 3.8 | · | ·
COP(N)(=O)C(CC(C)C)NC(=O)OCc1ccccc1 (stereo not given) | -0.9 | · | 1.5 | · | · | 4.5 | · | ·
C#CCN(Cc1cccc(F)c1)C(=O)c1nnc2c3cc(F)ccc3n(S(=O)(=O)c3ccc(OC)cc3)c2n1 | -3.0 | · | -3.8 | · | · | 2.3 | · | ·
CCN(CC(=O)Nc1cccc(F)c1)CC(=O)Nc1ccccc1OC | 9.8* | 0.0 | -0.1 | 103.1 | 2.8 | -10.9 | -3.8 | -0.7
CC(C)(C)N(Cc1cn(Cc2ccccc2)nn1)S(=O)(=O)c1ccc(F)cc1Br | 3.2 | · | 4.5 | · | · | -4.9 | · | ·
O=C(Cn1nc(C(=O)O)c2ccccc2c1=O)Nc1cccc(S(=O)(=O)N2CCCCCC2)c1 | 1.7 | · | 2.4 | 104.8 | -0.2 | 1.3 | · | ·
Cc1cccc(NC(=O)C2CCN(C(=O)NCc3ccccc3)CC2)c1C | -0.7 | -0.2 | -4.2 | 85.1 | 0.2 | -0.6 | · | ·
O=C(Nc1ccccc1)c1cc([N+](=O)[O-])ccc1NC1CCCCC1 | 9.8* | -1.4 | 9.1 | 111.9 | 51.7* | -3.7 | -0.6 | -3.4
N#Cc1ccccc1OCC(=O)NCC(c1cccs1)N1CCOCC1 (stereo not given) | 3.5 | -0.5 | -5.0 | 102.4 | 10.5 | -7.0 | · | ·
CC(=O)N1CCCc2cc(S(=O)(=O)N(C)Cc3ccccc3)ccc21 | 9.8* | -0.1 | 4.0 | 93.7 | -1.4 | 5.1 | -2.9 | 4.3
c1ccc(CN2CN=C(Nc3nc4ccccc4s3)NC2)cc1 | 3.7 | 1.1 | 1.8 | 107.5 | -0.5 | 1.4 | · | ·
O=C(O)c1[nH]c2ccccc2c1C(c1c(F)cccc1Cl)c1c(C(=O)O)[nH]c2ccccc12 | 0.1 | -1.0 | -5.2 | 102.1 | 4.1 | -39.4 | · | ·
SMILES | PLC-gamma1 inh | HIF activator | PLCb3 inh | Yeast superoxide | AHR activator | HGIII-sPLA2 inh | PLCgamma1 ctr | PLCb3 confirm
COc1cc(S(=O)(=O)Nc2ccc(C)cc2)ccc1NC(=O)c1ccncc1 | 12.2* | 0.0 | 7.1 | 85.9 | -0.3 | -3.4 | -3.9 | 1.1
Cc1nn(-c2ccccc2)c(N)c1N=Nc1cccnc1 | 5.7 | 2.5 | 10.9* | 85.3 | -9.0 | 14.7 | 5.3 | 6.8
CC(C)CN1C(=O)[C@]2(CC(=O)N(C)C2c2ccccc2)c2cc(-n3cc(CO)nn3)ccc21 (stereo not given in full) | 7.7 | · | 0.7 | · | · | 18.3 | · | ·
CCOc1ccc(Cl)cc1/C=N/O | -1.9 | -0.2 | 1.1 | 105.3 | 6.4 | -0.8 | · | ·
CCOP(=O)(OCC)C(NC(=O)Nc1ccccc1)C(N)=O (stereo not given) | 3.3 | -0.6 | 11.1* | 96.6 | 7.2 | 8.2 | -7.8 | -2.3
Cc1cc(C)nc(SCC(=O)N/N=C/c2cc(C)n(-c3ccccc3C)c2C)n1 | 1.3 | -1.6 | 1.6 | 94.0 | 11.3 | 5.3 | · | ·
O=C(C[n+]1ccccc1)N/N=C/c1ccco1 | 9.5* | -0.1 | 3.4 | 93.9 | -0.7 | 6.4 | 5.3 | 2.1
COc1ccc(S(=O)(=O)NCc2ccc(C(=O)NCCN(C)Cc3ccccc3)cc2)cc1 | 9.8* | · | 7.0 | · | · | -14.4 | -10.1 | -2.1
O=C1Nc2ccccc2SC1=Cc1ccccc1 | -30.7 | · | -42.8 | · | · | -20.9 | · | ·
CC(CC(=O)Nc1ccc(F)cc1)S(=O)(=O)c1ccc2c(c1)NC(=O)CO2 (stereo not given) | 4.3 | 0.2 | -2.4 | 104.2 | 4.7 | 6.2 | · | ·
O=C(NC(=S)Nc1ccc(Cc2ccncc2)cc1)c1ccccc1F | 15.2* | 1.9 | -3.9 | 106.5 | -6.7 | 5.3 | -3.9 | -3.6
CCOC(=O)Cc1cc(=O)n2[nH]c(-c3ccc(Cl)cc3)cc2n1 | -9.0 | 0.3 | -15.7 | 103.1 | 39.7 | -59.2 | · | ·
CC(c1ccccc1)N1CC[C@H]2C=CC[C@@H](C(=O)Nc3cccc(Cl)c3)[C@H]2C1=O (stereo not given in full) | -0.8 | · | -0.8 | · | · | -4.9 | · | ·
Cc1ccc(SCc2ccc(C(=O)Nc3cc([N+](=O)[O-])ccc3C)cc2)cc1 | 11.6* | 0.5 | 5.9 | 101.5 | -1.4 | 5.6 | -1.7 | -1.3
Cc1ccccc1C1c2[nH]c3ccccc3c2CCN1Cc1cccn1-c1ncccn1 (stereo not given) | -47.6 | -0.3 | -67.8 | 98.3 | 17.3 | 1.3 | · | ·
CCCn1c(SCC(=O)NCC)nc2sc3c(c2c1=O)CCC3 | 9.6* | -0.3 | -6.6 | 93.5 | -0.1 | 18.0 | 7.0 | 1.9
COCC(=O)Nc1cc([N+](=O)[O-])ccc1OC | 13.1* | -0.3 | 4.7 | 92.8 | 5.3 | 16.9 | -3.3 | 0.3
